# Screening results (PubChem)
# KCNQ2 block: blocks the rat KCNQ2 potassium channel. O88943. AID 2156. 310,000 compounds, 1.1% hits. B-score at 10 µM. CHO-K1 KCNQ2, FluxOR thallium flux, 20 min; active compounds read low;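 active = fluorescence ratio B-score at most minus 3 library SDs, with starting brightness B-score within 2 library SDs, cut at about -5.5 in these data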
# KCNQ2 pot: KCNQ2 (rat) channel potentiation. O88943. 310,000 compounds, 0.54% hits. B-score at 10 µM. CHO-K1 KCNQ2, FluxOR thallium flux fluorescence; active compounds read high. AID 2239;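 active = fluorescence ratio B-score at least 3 SD of library B-scores, with initial fluorescence B-score within 3 of them, cut at about 5.3 in these data; same plate scores as AID 2156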;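 also: B-score of peak minus minimum over baseline fluorescence ratio after K+ and Tl+ stimulus; positive B-score means potentiation of KCNQ2 with more thallium influx and brighter signal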
# Kir21 conf inh: confirmation of mouse Kir2.1 potassium channel inhibitors; shares compounds with KCNQ2 pot; Kir2.1-expressing cells, FluxOR thallium flux fluorescence; active compounds read low; Tl flux remaining, % of negative control (active compounds read low), % at 10 µM; 2,300 compounds, 41% hits;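 active = Primary-screen hit whose thallium flux fell at least 3 control SD below untreated wells in both duplicates, with normal baseline fluorescence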;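 also: 0% = blank wells without stimulus and 100% = stimulated no-compound controls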
# HEK293 ctr: parental HEK293 activity in Kir2.1 inhibitor counter-screen | 2,300 compounds, 19% hits | parental HEK293 cells, FluxOR thallium flux fluorescence; 0% = unstimulated blank wells | AID 2105 | shares compounds with KCNQ2 pot | FluxOR signal as % of negative control (100 = no effect), % at 10 µM;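 active = dye signal at least 3 control SD above or below untreated wells in both duplicates, raw fluorescence within 3, either direction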;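 also: percent is based on the flux ratio of peak minus minimum fluorescence over baseline F0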
# CHO-K1 ctr: counter-screen for KCNQ2 potentiators: effect in parental CHO-K1 cells; activity increase over 3SD of controls, % at 10 µM; shares compounds with KCNQ2 pot; 1,200 compounds, 43% hits; FluxOR thallium flux fluorescence; zero = vehicle mean+3SD, 100% = vehicle-minus-blank window; AID 2282;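 active = signal rise of at least 3 SD above the untreated control mean, in both duplicate wells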;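 also: counter screen of KCNQ2 potentiator hits so any rise reflects channel-independent effects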
# KCNQ1 pot spec: selectivity of KCNQ2 potentiators: effect on human KCNQ1 | shares compounds with KCNQ2 pot | activation over 3SD threshold, % at 10 µM | AID 2283 | 1,200 compounds, 28% hits | CHO KCNQ1 stable, FluxOR thallium flux fluorescence; beyond 3SD, as % of vehicle-control signal;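 active = fluorescence ratio rise of at least 3 SD of vehicle wells above their mean, in both replicate wells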;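 also: 0% = vehicle mean plus 3 SD and 100% = vehicle minus unstimulated blank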
# KCNQ2 pot confirm: confirmation of rat KCNQ2 potassium channel potentiators | CHO-KCNQ2 cells, FluxOR thallium flux fluorescence | AID 2287 | potentiation, less the hit threshold, % at 10 µM | 1,200 compounds, 68% hits | shares compounds with KCNQ2 pot;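 active = fluorescence ratio rising 3 SD or more over the vehicle control mean in both replicates, plus primary screen hit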;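 also: peak minus minimum thallium fluorescence divided by baseline after K/Tl stimulus; 0% = vehicle mean plus 3 SD and 100% = vehicle minus unstimulated blank difference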
# Kir2-1 sel: tests whether KCNQ2 potentiators also affect mouse Kir2.1; shares compounds with KCNQ2 pot; HEK293 Kir2.1, FluxOR thallium flux fluorescence; activity over 3SD threshold, % at 10 µM; 1,200 compounds, 2% hits; AID 2345;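 active = fluorescence ratio rise of at least 3 SD above the vehicle-control mean, seen in both replicates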;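 also: 0% = vehicle mean plus 3 SD and 100% = vehicle minus no-stimulus blank window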
# KCNQ2 W236L pot: rat KCNQ2 W236L mutant potentiation by KCNQ2 potentiators; AID 2558; 940 compounds, 10% hits; current increase over 3SD of negative controls (%), active compounds read high, % at 25 µM; CHO KCNQ2-W236L, automated patch clamp current; shares compounds with KCNQ2 pot;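 active = current increase at least 3 SD of the untreated controls above them in both duplicate recordings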
# The depositor's hits bear a star; i = inactive; . = not tested or not shown. Most compounds without a hit are left out; they make up all but 1.6% or so of the library.
SMILES,KCNQ2 block,KCNQ2 pot,Kir21 conf inh,HEK293 ctr,others
O=C(NC(=S)Nc1ccccc1)c1csnn1,i,18*,i,487%*,CHO-K1 ctr=-18;KCNQ1 pot spec=-13;KCNQ2 pot confirm=73*;Kir2-1 sel=-5;KCNQ2 W236L pot=i
Cc1cnc(C(=O)N2CCCC(N3CCN(c4cccc(C(F)(F)F)c4)CC3)C2)cn1 (centres undefined),i,1.2,.,.,
Cn1c2ccccc2c2c(C(=O)O)cn(C3CCCC3)c(=O)c21,i,.,.,.,
CCOC(=O)c1c(-c2ccc(-c3ccccc3)cc2)csc1NC(=O)CCN1CCOCC1,i,1.2,.,.,
C#Cc1ccc([C@@H]2C=C(C(=O)N3CCOCC3)O[C@H](OCc3ccc(CO)cc3)C2)cc1,i,0.1,.,.,
COc1ccc(CCNCC(O)COc2ccc(OC)cc2C(C)(C)C)cc1 (centres undefined),i,.,56%*,i,
COc1ccc(/C=C/c2cc(=O)c3cc(Cl)ccc3o2)cc1,i,.,i,i,
O=C(CSc1nnc(NC(=O)c2ccccc2)s1)NC1CCCC1,i,.,.,.,
CCOc1ccc(NC(=O)C(=O)NCCN2CCN(S(=O)(=O)c3ccccc3)CC2)cc1,i,0.28,.,.,
CC(C)Oc1ccc(C(CCN)C2CCCCC2)cc1 (centres undefined),i,.,44%*,65%*,
Oc1c(CN2CCOCC2)cc(COCc2ccccc2)c2cccnc12,i,11*,i,i,CHO-K1 ctr=-18;KCNQ1 pot spec=-25;KCNQ2 pot confirm=26*;Kir2-1 sel=-41;KCNQ2 W236L pot=i
C=CCn1c(=S)[nH]c2cc(C(=O)Nc3ccc(OC)c(OC)c3)ccc2c1=O,i,.,.,.,
O=C(Cc1c(F)cccc1Cl)Nc1ccccc1N1CCCCC1,i,.,.,.,
COc1ccc(/C(O)=C2/C(=O)C(=O)N(c3ccccn3)C2c2cccc(Cl)c2)cc1 (centres undefined),i,0.88,.,.,
Cc1cc(Oc2ccccc2)nc(SCC(=O)Nc2ccc(Cl)c(Cl)c2)n1,i,5.5*,i,i,CHO-K1 ctr=-26;KCNQ1 pot spec=-10;KCNQ2 pot confirm=6.8*;Kir2-1 sel=-35;KCNQ2 W236L pot=i
O=C(NC(=S)Nc1ccccc1)c1cc(-c2ccccc2)nc2ccccc12,i,17*,i,131%*,CHO-K1 ctr=-13;KCNQ1 pot spec=-21;KCNQ2 pot confirm=1.7*;Kir2-1 sel=-34;KCNQ2 W236L pot=i
COC(=O)C1CC(=O)c2ccsc2C1 (centres undefined),i,1.1,.,.,
O=C(NNC(=O)c1ccccc1OCc1ccc(F)cc1)c1ccncc1,i,6.1*,i,i,CHO-K1 ctr=23*;KCNQ1 pot spec=-9;KCNQ2 pot confirm=-23;Kir2-1 sel=-33
CN(Cc1c(C(=O)N(C)Cc2ccccc2)nc2ccccn12)CC1Cc2ccccc2O1 (centres undefined),i,.,.,.,
CN(C)CCOc1ccc(C(C)(C)c2ccccc2)cc1,i,.,.,.,
Cc1ccc(S(=O)(=O)NCC(C)n2cncn2)cc1 (centres undefined),i,0.14,.,.,
COc1ccc(NS(=O)(=O)c2ccc3c(c2)NC(=O)CO3)cc1,i,0.51,.,.,
CC(NS(=O)(=O)c1ccc(Br)cc1)c1ccccc1 (centres undefined),i,.,47%*,i,
OCCNCc1cccc(OCc2ccc(Cl)cc2)c1,i,0.57,i,i,
CC1CCCC(C)N1C(=O)COC(=O)CCC1CCCC1 (centres undefined),i,.,.,.,
SMILES,KCNQ2 block,KCNQ2 pot,Kir21 conf inh,HEK293 ctr,others
CC1=NN(c2cccc(C(=O)O)c2)C(=O)/C1=C\C=C/c1ccccc1,i,7.2*,i,i,CHO-K1 ctr=33*;KCNQ1 pot spec=-2;KCNQ2 pot confirm=36*;Kir2-1 sel=-62;KCNQ2 W236L pot=i
O=C(N/N=C/c1ccccn1)c1cc(Br)ccc1O,i,7.3*,i,228%*,CHO-K1 ctr=-14;KCNQ1 pot spec=0;KCNQ2 pot confirm=44*;Kir2-1 sel=-24;KCNQ2 W236L pot=i
O=C(c1ccc(OC2CCN(CCCc3ccccc3)CC2)cc1)N1CCCC1,i,0.48,72%*,i,
CC1Cc2cc(/C=C3/SC(=S)NC3=O)ccc2O1 (centres undefined),i,10*,i,145%*,CHO-K1 ctr=-13;KCNQ1 pot spec=-14;KCNQ2 pot confirm=7.8*;Kir2-1 sel=-31;KCNQ2 W236L pot=4.5%*
CC(C)(C)c1ccc(OCC(=O)NCc2ccco2)c(Br)c1,i,5.4*,i,i,CHO-K1 ctr=-11;KCNQ1 pot spec=-13;KCNQ2 pot confirm=4.0*;Kir2-1 sel=-36;KCNQ2 W236L pot=i
CCOC(=O)c1c(NC(=O)c2ccco2)sc2c1CCCCC2,i,2.4,.,.,
O=C(c1cn(-c2ccccc2)nc1-c1ccccc1)n1nnc2ccccc21,i,.,.,.,
Nc1cc(Cl)ccc1C(=O)OCC(=O)NC1CCCCC1,i,.,.,.,
CC(=O)OCC1CCCC2=C(C)C(=O)CCC21COC(C)=O (centres undefined),i,0.49,.,.,
CCN1CCN(C(=O)NCc2ccccc2)CC1,i,1.5,.,.,
CCCS(=O)(=O)N1CCc2ccc(NC(=O)C3CCCO3)cc2C1 (centres undefined),i,.,.,.,
Cc1ccc(NC(=O)C(C)OC(=O)CCN=C2NS(=O)(=O)c3ccccc32)cc1 (centres undefined),i,0.64,.,.,
COc1ccc(NC(=O)CCC(=O)Nc2ccc3nc(N4CCOCC4)cc(C)c3c2)c(OC)c1,i,0.24,.,.,
COc1ccc(C2CC(c3ccccc3)Nc3nc(NC(=O)c4cccs4)nn32)cc1 (centres undefined),i,0.27,.,.,
CCN(CC)CCCNC(=O)c1cc(-c2ccccc2)c(N2CCCCC2)s1,i,.,.,.,
CN1CCN(C(=O)c2ccc(OCCOc3ccccc3)cc2)CC1,i,.,.,.,
Cc1ccc(S(=O)(=O)NCC(=O)N(CC(=O)NCc2ccco2)Cc2ccc(F)cc2)cc1,i,.,.,.,
CCCCn1c(-c2ccncc2)nc2c1c(=O)[nH]c(=O)n2CC(C)C,i,.,.,.,
C=CCn1c(=S)[nH]c2scc(-c3cccs3)c2c1=O,i,25*,i,512%*,CHO-K1 ctr=12*;KCNQ1 pot spec=-13;KCNQ2 pot confirm=106*;Kir2-1 sel=-3;KCNQ2 W236L pot=i
CCc1ccc2c(c1)c(N=NC1=NC(=O)CS1)c(O)n2CC,i,9.7*,i,224%*,CHO-K1 ctr=-26;KCNQ1 pot spec=-11;KCNQ2 pot confirm=28*;Kir2-1 sel=-20;KCNQ2 W236L pot=i
CC(C)C(=O)N1CCC(n2nccc2NC(=O)CCc2ccccc2)CC1,i,1.3,.,.,
